# Most compounds without a hit are left out; they make up all but 10% or so of the library.
# p97 ATPase inh = blocks human p97 ATPase activity. recombinant p97 ATPase, Kinase-Glo ATP luminescence, 3 h. AID 1481. 0.42% of 220,000 active. inhibition, % at 8 µM. P55072; in the data active means inhibition above about 15%;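 further: 0% = DMSO vehicle and 100% = wells lacking enzyme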
# Insulin prom inh = TRM-6 insulin promoter activity inhibition. TRM-6 cells (human fetal islet line), insulin promoter-eGFP reporter, imaging; reporter expression induced with tamoxifen. inhibition, % at 2 µM. 0.9% of 130,000 active. AID 1273;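 active means inhibition above the mean plus 3 SD, with well images judged a real hit on visual review, cut at about 60% in these data, passing the limit was not always enough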
# bCat KO growth = beta-catenin-lacking colon tumor cell growth suppression; HCT116 beta-catenin knockout viability, CellTiter-Glo, 60 h; active compounds read low; viability, % at 10 µM; 1.5% of 140,000 active;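 active means viability at or under a set limit, the compound median less 4 SD, cut at about 6% in these data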;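 further: 0% = Hyamine 1622 control at 20 µM and 100% = untreated cell control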
# L major viab = Leishmania major promastigote growth inhibition. Leishmania major promastigotes, resazurin fluorescence viability. inhibition, % at 10 µM. 9% of 200,000 active; in the data active means inhibition above about 50%;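 further: promastigotes grown with compound for 44 hours at 28 °C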
# ROMK mod = modulates human ROMK potassium channel activity. 2% of 130,000 active. B-score at 10 µM. P48048. Tet-inducible ROMK, thallium flux fluorescence; actives lie on both sides;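 active means signal ratio slope over the read window, or its plate-corrected B-score, at least 3 SD from the plate mean, either direction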;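 further: B-score of the F/F0 ratio slope over 7 to 12 s after thallium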
# Target sequence (P48048 whole entry, looked up): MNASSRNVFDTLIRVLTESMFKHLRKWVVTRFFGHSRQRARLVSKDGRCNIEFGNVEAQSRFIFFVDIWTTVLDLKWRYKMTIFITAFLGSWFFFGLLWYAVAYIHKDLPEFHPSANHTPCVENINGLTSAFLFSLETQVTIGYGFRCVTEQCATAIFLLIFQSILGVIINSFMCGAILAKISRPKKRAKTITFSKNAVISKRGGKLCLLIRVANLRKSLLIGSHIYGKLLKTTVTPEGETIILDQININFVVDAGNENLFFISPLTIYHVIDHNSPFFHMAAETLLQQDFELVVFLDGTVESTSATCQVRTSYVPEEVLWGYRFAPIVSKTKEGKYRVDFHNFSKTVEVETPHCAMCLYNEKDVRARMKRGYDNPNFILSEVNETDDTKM
# HCT116 PTEN-null = growth suppressors of cells with PTEN tumor suppressor deletion; HCT116 PTEN-null viability, CellTiter-Glo, 60 h; active compounds read low; viability, % at 10 µM; 1.2% of 140,000 active; AID 827;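 active means viability at or below a set limit, 4 SD under the median of all tested compounds, cut at about 3.7% in these data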;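 further: PTEN knockout HCT116 line with beta catenin targeted HCT116 as companion control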
# * = called active by the depositor; nt = no result shown.
SMILES,p97 ATPase inh,Insulin prom inh,bCat KO growth,L major viab,ROMK mod,HCT116 PTEN-null
Cc1cccc(CCNC(=O)CCNC(=O)Cn2ccc3ccccc3c2=O)c1,-4,7,99,-6,-0.53,94
CC1(C)CC(=O)c2c(O)cc(OCc3ccc(Br)cc3)cc2O1,0,-23,64,69*,0.15,73
O=C(/C=C/c1ccccc1[N+](=O)[O-])NCCc1ccc(F)cc1,5,nt,nt,5,1.5,nt
Cn1cc(Br)c(C(=O)NNC(=O)Nc2ccccc2C(F)(F)F)n1,-2,nt,nt,-6,0.37,nt
COc1ccccc1NS(=O)(=O)c1cccc(C(=O)NCc2ccco2)c1,1,18,nt,4,-0.67,nt
CCN(CC)CCNCc1cc(Cl)ccc1OCc1ccccc1F,-5,nt,nt,99*,-0.67,nt
COc1ccc(-c2cc(C(F)F)n3ncc(C(=O)N4CCc5ccccc54)c3n2)cc1,2,-107,nt,29,0.038,nt
CCN(CCCNC(=O)C1c2ccccc2C(=O)N(CCOC)C1c1ccc(F)cc1)Cc1ccccc1 (stereo unspecified),-2,-67,nt,99*,-0.61,nt
CC(=O)Nc1nc(SCC(=O)NCc2ccc(F)cc2)[nH]c(=O)c1NC(=O)c1cccs1,6,nt,nt,-9,0.54,nt
CC(/C=N\Nc1nnc2c(n1)[nH]c1c(C)cccc12)=C\c1ccco1,1,4,2.1*,6,nt,2.4*
CC1CCCC(NC(=O)COC(=O)CSc2ccc3ccccc3c2)C1C (stereo unspecified),5,-38,95,55*,nt,99
O=C1N=C2SCCN2/C1=C\c1ccccc1Cl,3,nt,98,100*,nt,90
Cc1ccc(S(=O)(=O)C(NC(=O)c2ccccc2)=C(Cl)Cl)cc1,5,-23,nt,62*,nt,nt
Cc1cc2cc(CN(Cc3cccs3)C(=S)NCc3ccco3)c(=O)[nH]c2cc1C,0,-11,92,88*,0.39,87
COc1ccc(N2CC(C(=O)Nc3cc(C)ccn3)CC2=O)cc1 (stereo unspecified),5,nt,nt,nt,-0.17,nt
Cc1ccc(NC(=O)CSc2nccn2C)cc1S(=O)(=O)N1CCOCC1,6,1,88,57*,0.8,99
C=CCn1c(SCc2cc(C(C)=O)ccc2OCC)nc2ccccc2c1=O,-6,-67,22,97*,2.3,23
CCOc1cc(CNCc2cccs2)ccc1OCC(=O)NC(C)(C)C,2,nt,64,5,nt,64
CCN(CC)c1ccc(S(=O)(=O)N2CCOCC2)cc1NC(=O)CSc1n[nH]c(N)n1,-3,nt,nt,nt,nt,nt
COC(=O)CN1C(=S)N(c2ccc(OC)cc2)C(=O)/C1=C/c1ccc(N2CCOCC2)cc1,1,-210,nt,39,-1.9,nt
O=C(N/N=C/C(Br)=C/c1ccccc1)c1n[nH]c2c1CCC2,6,nt,2.7*,98*,1.9,1.7*
CCOc1ccc(/C=C/C(=O)c2ccccc2)cc1OC,1,19,9,99*,-1,7
CCN1CCN(Cc2nc3c(c(=O)n(C)c(=O)n3C)n2Cc2cccc3ccccc23)CC1,-3,63,84,92*,0.073,82
CN1CCc2c(sc3c2C(=O)NC(c2cn(Cc4ccccc4)c4ccccc24)N3)C1 (stereo unspecified),-4,-130,76,100*,nt,70
O=C(CN1CCCCCCC1)N/N=C/c1ccc(F)c(F)c1,-3,13,104,97*,-0.29,104
SMILES,p97 ATPase inh,Insulin prom inh,bCat KO growth,L major viab,ROMK mod,HCT116 PTEN-null
N#CC1=C(S)N(c2ccccc2)C(c2cccs2)NC1=O (stereo unspecified),-3,46,83,-1,nt,96
CCCCN(CC)Cc1ccc(CNC(=S)Nc2c(C)cc(C)cc2C)o1,2,-29,nt,22,-0.034,nt
COc1ccc(-n2nc([N+](=O)[O-])c(=NCc3ccc4c(c3)OCO4)n2O)cc1,-4,15,90,97*,-0.43,99
COc1ccc(NC(=O)CCN2CCCCC2)cc1,2,50,94,-4,nt,93
CCOC(=O)N1CCN(S(=O)(=O)c2ccc(C(=O)Nc3ccc4c(c3)C(=O)NC4=O)cc2)CC1,4,24,92,56*,0.44,97
Cc1ccc(NC(=O)c2cccc(OCc3c(C)noc3C)c2)cc1S(=O)(=O)Nc1ccccc1Cl,3,-3,97,83*,nt,97
COc1cc2[nH]c(=S)nc(NCCC(C)C)c2cc1OC,3,83*,nt,28,-0.077,nt
CCCc1nnc(SCC(=O)O)n1CC,-2,nt,nt,nt,0.58,nt
CN1CCN(C(=O)Nc2ccc3c(c2)N(C)C(=O)c2ccccc2S3)CC1,2,-11,nt,98*,0.16,nt
COc1ccc(C(=O)NC(=S)Nc2ccccc2F)cc1,6,-11,101,64*,0.23,96
Cc1cc(=O)c2c(C)ccc(C)c2[nH]1,5,nt,nt,nt,nt,nt
CC(NC(=O)Nc1ccccc1F)C(C)(C)C (stereo unspecified),0,-11,nt,-1,-0.078,nt
COC(=O)c1ccc(COC(=O)c2ccc(-n3cnnn3)cc2)o1,3,21,103,-3,-0.33,107
CN=C1CC(C)(C)CC(=O)/C1=C(/O)CCCN1C(=O)c2ccccc2C1=O,1,12,nt,-4,0.32,nt
COc1ccc2cc3cc(C(=O)NCCc4ccc(OC)c(OC)c4)oc3nc2c1,1,-9,55,29,nt,50
CCOc1ccc(CCNC(=O)C2=C(C)C(=O)OC23CCC(C)CC3)cc1 (stereo unspecified),4,-40,98,-3,0.86,98
CCn1ncc([C@@H]2C[C@H]3CN(Cc4cccc(Cl)c4)C(=O)[C@]34CCCN24)c1C,4,nt,nt,5,-0.36,nt
NC(=O)CCC(NS(=O)(=O)c1ccc(Cl)cc1)C(=O)NCc1ccc(Cl)cc1 (stereo unspecified),-1,6,89,60*,nt,94
O=C1[C@@H]2[C@@H]3C[C@@H]([C@H]4ON=C(c5ccc(Cl)cc5)[C@@H]34)[C@@H]2C(=O)N1C1CCCCC1,1,-19,61,-4,nt,61
O=c1c2c3c(sc2n2cnnc2n1Cc1ccccc1)CN(Cc1ccccc1)CC3,5,44,nt,100*,0.23,nt
Cc1cccc(Cn2ncc(Cl)c(Cl)c2=O)c1,5,nt,2.2*,62*,nt,2.2*
COC(=O)C(NC(=O)c1ccccc1C)(Nc1ncc(S(=O)(=O)c2ccc([N+](=O)[O-])cc2)s1)C(F)(F)F (stereo unspecified),3,-40,62,9,-0.51,64
Cc1ccc2c(c1)C(c1ccc(N3CCOCC3)cc1)=NNC(c1cccs1)=N2,-4,18,84,86*,0.006,70
Cc1cc(NC(=O)CN2CCC(C)CC2)no1,2,0,nt,-6,0,nt
CCN(CC)S(=O)(=O)c1cc(C(=O)O)ccc1OC,-1,nt,nt,nt,nt,nt
